This note sets out measurements from PubChem BioAssay (NCI).

What all share (assay): NCI-60 one-dose screen, 48 h (100 = growth as untreated, 0 = no growth, -100 = all killed)
Holding throughout (settings): 10 µM unless noted

The test system of test [1] is T-47D breast.
Test [2] concerns BT-549 breast.
Test [3] relates to MDA-MB-435 melanoma.
Test [4] deals with SW-620 colon.
Test [5] concerns MCF7 breast.
Test [6] relates to HCT-116 colon.
Test [7] relates to HCC-2998 colon.
Test [8] relates to KM12 colon.

The panel holds about 83,000 compounds, 20% with a hit somewhere; the sample as a whole holds those more often.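 Growth was measured after 48 h exposure to one concentration of compound in 96-well plates. Values under 10 count as active.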 A number with no mark means an inactive call. Activity calls are given as the source filed them.

For `O=C(O)c1cccc2oc(-c3ccccc3O)nc12`, the growth in test [1] is 52.2%; in test [2], 75.5%; in test [3], 71.3%; in test [4], 47.3%; in test [5] it was 59.1%; in test [6], 36.8%. In addition, the growth in test [7] is 44.7%; in test [8], 46%.
On to `Cn1cnc([N+](=O)[O-])c1N1c2ccncc2Sc2ccncc21`, for which the growth in test [1] is 86%; in test [2], 113%; in test [3], 110%; in test [4], 95.1%; in test [5] it was 101%; in test [6], 95.7%. The results for the growth in test [7] and in test [8] were 114% and 103%, respectively.
As to `O=[N+]([O-])c1cccc(C(c2ccccc2)c2ccccc2)c1`, the growth is 83.2% in test [1]; 106% in test [2]; 99.5% in test [3]; 87.7% in test [4]; 106% in test [5]; 65.6% in test [6]. Also, the growth in test [7] is 92.5%; in test [8] it was 87%.
`O=c1c2ccccc2[nH]n1Cc1ccc2c(c1)OCO2`: the growth in test [1] was 88.9%; in test [2] it was 107%; in test [3] it was 105%; in test [4], 108%; in test [5], 90.8%; in test [6] it was 99.9%. In addition, the values for the growth in test [7] and in test [8] were 106% and 102%, respectively.
In the case of `CCCCn1c(-c2cccc(OC)c2)nc2cc(OC)c(OC)cc2c1=O`, the growth in test [1] is 91.6%; in test [2], 283%; in test [3], 115%; in test [4], 102%; in test [5], 97.9%; in test [6], 89.3%. Also, the growth in test [7] is 103%; in test [8], 108%.
Take `OC(COc1ccccc1Cl)CN1CCN(c2ccc(Cl)cc2)CC1` (stereo not given): the growth is 101% in test [1]; 89.9% in test [2]; 105% in test [3]; 108% in test [4]; 90.2% in test [5]; 96.4% in test [6]. Further, the growth was 102% in test [7] and 100% in test [8].
With `COC(=O)c1oc2c(C(=O)/C=C/c3ccc(OC)cc3)c(OCCN3CCOCC3)ccc2c1C`, the growth was 14% in test [1]; -6.36% (active) in test [2]; 20% in test [3]; -96.8% (active) in test [4]; 10.5% in test [5]; -73.9% (active) in test [6]. Further, the growth is 23.7% in test [7] and -10.1% (active) in test [8].
With `O=C1c2ccccc2C(=O)c2c(NCCN=Cc3c(O)ccc4ccccc34)cccc21`, the growth in test [1] is 75%; in test [2] it was 106%; in test [3] it was 96%; in test [4], 79.3%; in test [5], 72.6%; in test [6], 45.5%. Moreover, the growth was 95.7% in test [7] and 89% in test [8].
Regarding `Cc1cccc(NC(=O)CCc2ccc(N3C(N)=NC(N)=NC3(C)C)cc2)c1`, the growth in test [1] was 73.1%; in test [2] it was 45.8%; in test [3], 25.9%; in test [4] it was 33.5%; in test [5] it was 29.3%; in test [6], 18.9%. Also, the growth in test [7] is 33.3%; in test [8], 22.7%.
`C[C@]12O[C@H]1[C@H](O)c1c(cc(O)c3c1C(=O)c1cccc(O)c1-3)C2=O`: the growth in test [1] is 100%; in test [2], 95.5%; in test [3] it was 104%; in test [4] it was 113%; in test [5], 97.9%; in test [6], 93.4%. Further, the growth in test [7] is 112%; in test [8], 103%.
For `O=C(Nc1ccc(F)cc1)Nc1ccc(Cl)c([N+](=O)[O-])c1`, the growth was 6.68% (active) in test [1]; 42.4% in test [2]; 21.1% in test [3]; 19% in test [4]; 7.97% (active) in test [5]; 7.12% (active) in test [6]. Moreover, the results for the growth in test [7] and in test [8] were 20.2% and 12.4%, respectively.
`CCOC(=O)c1[nH]c(-c2ccc(Cl)cc2)cc1-c1cccnc1`: the growth in test [1] is 5.56% (active); in test [2] it was 29.4%; in test [3], -38% (active); in test [4], 25.4%; in test [5], 22.2%; in test [6] it was 9.8% (active). The growth in test [7] was 29.9%; in test [8] it was 19.8%.
For `CC(C)(c1ccc(OCC(O)CNCc2ccco2)cc1)c1ccc(OCC(O)CNCc2ccco2)cc1` (stereo not given), the growth in test [1] was 72.4%; in test [2], 88.7%; in test [3] it was 89.5%; in test [4], 90.3%; in test [5], 85.4%; in test [6], 60.2%. For the same compound, the growth is 46.6% in test [7] and 82.6% in test [8].
As to `COc1cc2ncnc(Oc3ccc(NC(=O)Nc4ccc(C5(C#N)CCCC5)cc4)c4ccccc34)c2cc1OC`, the growth in test [1] is 64.3%; in test [2], 86.5%; in test [3], 43.4%; in test [4] it was 53.9%; in test [5], 55.2%; in test [6] it was 30.8%. The figures for the growth in test [7] and in test [8] were 107% and 43.7%, respectively.
In the case of `CN(C)CCCOc1c(Br)cc(/C=C/C(=O)N(C)CCc2cc(Br)c(OCCCN(C)C)c(Br)c2)cc1Br`, the growth is 92.8% in test [1]; 76.5% in test [2]; 19.8% in test [3]; 32% in test [4]; 32.5% in test [5]; 12.1% in test [6]. Moreover, the results for the growth in test [7] and in test [8] were 73% and 47.7%, respectively.
